# Data from article PMC11995724, “Antibiotic target discovery by integrated phenotypic and activity-based profiling of electrophilic fragments” (Cell chemical biology, 2025).
# Out of some 3,200 compounds screened, about 110 (3.4%) showed an effect of 50% or more. This excerpt belongs to a sample that is enriched for strong results.
# Test system: T1, V. cholerae SAD30
# T1 construct: SAD30
# Parameters: species or system S. aureus MSSA476 (TSB) or V. cholerae SAD30 (LB); 384-well bacterial growth screen at 25 uM, OD600 relative to DMSO control
# Conditions: relative growth, OD600, LB; 25 µM; inhibitor
row,Structure (SMILES),% of control remaining [%]
1,"COc1ccc([N+](=O)[O-])cc1NC(=O)C(C)Cl (stereo not drawn) [5-N14, 2-chloro-N-(2-methoxy-5-nitrophenyl)propanamide]",92.6342
2,"O=C(CCc1ccccc1)NC1CCN(C(=O)CCl)CC1 [5-L08, N-[1-(2-chloroacetyl)piperidin-4-yl]-3-phenylpropanamide]",100.704
3,"CSc1ccccc1NC(=O)CCl [4-E11, 2-chloro-N-[2-(methylsulfanyl)phenyl]acetamide]",92.3011
4,"COc1ccc(C=C(C#N)C(=O)Nc2cccc(C)c2)cc1 [8-M03, 2-cyano-3-(4-methoxyphenyl)-N-(3-methylphenyl)prop-2-enamide]",85.4521
5,"C=CC(=O)NCC1CNC(=O)c2ccccc21 (stereo not drawn) [2-F17, N-[(1-oxo-1,2,3,4-tetrahydroisoquinolin-4-yl)methyl]prop-2-enamide]",90.0415
6,"Cc1c(Cl)cccc1NC(=O)CNC(=O)CCl [5-N20, 2-chloro-N-{[(3-chloro-2-methylphenyl)carbamoyl]methyl}acetamide]",102.049
7,"CCc1ccccc1NC(=O)CN(C)C(=O)CCl [6-L06, 2-chloro-N-{[(2-ethylphenyl)carbamoyl]methyl}-N-methylacetamide]",89.1838
8,"Cc1cc(C(=O)CCl)c(C)n1-c1ccccc1 [10-L20, 2-chloro-1-(2,5-dimethyl-1-phenyl-1H-pyrrol-3-yl)ethan-1-one]",100.682
9,"C=CC(=O)NC(CO)c1ccnn1C (stereo not drawn) [2-D17, N-[2-hydroxy-1-(1-methyl-1H-pyrazol-5-yl)ethyl]prop-2-enamide]",92.203
10,"O=C(CCl)Cc1ccc(Cl)c(Cl)c1 [10-E15, 1-chloro-3-(3,4-dichlorophenyl)propan-2-one]",25.5601
11,"NS(=O)(=O)c1cccc(N2C(=O)C=CC2=O)c1 [10-I05, 3-(2,5-dioxo-2,5-dihydro-1H-pyrrol-1-yl)benzene-1-sulfonamide]",102.396
12,"COc1ccc(-c2nn(-c3ccccc3)cc2C=C(C#N)C(N)=O)cc1 [8-L16, 2-cyano-3-[3-(4-methoxyphenyl)-1-phenyl-1H-pyrazol-4-yl]prop-2-enamide]",71.7199
13,"Cc1cc(C)c(C(=O)CCl)c(C)c1 [10-C08, 2-chloro-1-(2,4,6-trimethylphenyl)ethan-1-one]",98.9675
14,"C=CC(=O)Nc1cc(CC(C)(C)C)no1 [1-I19, N-[3-(2,2-dimethylpropyl)-1,2-oxazol-5-yl]prop-2-enamide]",92.9746
15,"CN(C)c1nc(N2CCOCC2)ncc1NC(=O)CCl [5-M22, 2-chloro-N-[4-(dimethylamino)-2-(morpholin-4-yl)pyrimidin-5-yl]acetamide]",105.916
16,"O=C(CCl)Cc1c(F)cccc1Cl [10-D20, 1-chloro-3-(2-chloro-6-fluorophenyl)propan-2-one]",36.1582
17,"O=C(CCl)Cc1c(Cl)cccc1Cl [10-K15, 1-chloro-3-(2,6-dichlorophenyl)propan-2-one]",45.6653
18,"COc1ccccc1CNC(=O)C(C)Cl (stereo not drawn) [5-M21, 2-chloro-N-[(2-methoxyphenyl)methyl]propanamide]",101.376
19,"O=C(CCl)c1ccc2c(c1)-c1ccccc1C2 [10-H17, 2-chloro-1-(9H-fluoren-3-yl)ethan-1-one]",91.4865
20,"CCc1ccc(C(=O)CCl)cc1 [10-F18, 2-chloro-1-(4-ethylphenyl)ethan-1-one]",26.1835
21,"COc1ccc(NC(=O)c2ccccc2NC(=O)CCl)cc1 [4-L05, 2-(2-chloroacetamido)-N-(4-methoxyphenyl)benzamide]",109.209
22,"C=CC(=O)Nc1cc(NC(=O)c2ccc([N+](=O)[O-])o2)ccc1F [3-J04, N-[4-fluoro-3-(prop-2-enamido)phenyl]-5-nitrofuran-2-carboxamide]",-0.1875
23,"COc1ccccc1CN1C(=O)C=CC1=O [10-P21, 1-[(2-methoxyphenyl)methyl]-2,5-dihydro-1H-pyrrole-2,5-dione]",42.8599
24,"C=CC(=O)N1CCC[C@H]1C(=O)Nc1cccc(C)n1 [1-B10, (2S)-N-(6-methylpyridin-2-yl)-1-(prop-2-enoyl)pyrrolidine-2-carboxamide]",90.0393

row,Structure (SMILES),% of control remaining [%]
1,"CCOc1ccc(N2C(=O)C=CC2=O)cc1 [10-A14, 1-(4-ethoxyphenyl)-2,5-dihydro-1H-pyrrole-2,5-dione]",23.3781
2,"CCn1nc(C)c(CNC(=O)CCl)c1C [7-P10, 2-chloro-N-[(1-ethyl-3,5-dimethyl-1H-pyrazol-4-yl)methyl]acetamide]",85.1148
3,"N#CC(=Cc1ccc(O)cc1)C(=O)Nc1cc(Cl)ccc1Cl [9-F03, 2-cyano-N-(2,5-dichlorophenyl)-3-(4-hydroxyphenyl)prop-2-enamide]",117.947
4,"O=C(CCl)N1CCN(S(=O)(=O)c2cccc([N+](=O)[O-])c2)CC1 [4-C19, 2-chloro-1-[4-(3-nitrobenzenesulfonyl)piperazin-1-yl]ethan-1-one]",91.0934
5,"C=CC(=O)N1CCCCC1c1nc2ccccc2n1C (stereo not drawn) [3-F04, 1-[2-(1-methyl-1H-1,3-benzodiazol-2-yl)piperidin-1-yl]prop-2-en-1-one]",96.3242
6,"C=CC(=O)N1CCC(n2ncc3ccccc32)CC1 [1-K22, 1-[4-(1H-indazol-1-yl)piperidin-1-yl]prop-2-en-1-one]",95.6652
7,"N#CC(=Cc1ccc([N+](=O)[O-])o1)C(=O)NCc1ccco1 [8-I17, 2-cyano-N-[(furan-2-yl)methyl]-3-(5-nitrofuran-2-yl)prop-2-enamide]",-0.06798
8,"CCN(c1ccc(C(=O)CCl)cc1)S(C)(=O)=O [10-F04, N-[4-(2-chloroacetyl)phenyl]-N-ethylmethanesulfonamide]",100.994
9,"COc1ccc(OC)c(N2C(=O)C=CC2=O)c1 [10-N15, 1-(2,5-dimethoxyphenyl)-2,5-dihydro-1H-pyrrole-2,5-dione]",24.7808
10,"CS(=O)(=O)NCCc1ccc(C(=O)CCl)cc1 [10-D06, N-{2-[4-(2-chloroacetyl)phenyl]ethyl}methanesulfonamide]",99.5909
11,"N#CC(=Cc1ccc(O)cc1)C(=O)NCCc1c(F)cccc1F [9-I16, 2-cyano-N-[2-(2,6-difluorophenyl)ethyl]-3-(4-hydroxyphenyl)prop-2-enamide]",83.8205
12,"Cc1ccc(N2C(=O)C=CC2=O)c([N+](=O)[O-])c1 [10-N13, 1-(4-methyl-2-nitrophenyl)-2,5-dihydro-1H-pyrrole-2,5-dione]",27.1186
13,"CC(Cl)C(=O)N1CCN(CCOc2ccc3c(c2)CCC3)CC1 (stereo not drawn) [6-H17, 2-chloro-1-{4-[2-(2,3-dihydro-1H-inden-5-yloxy)ethyl]piperazin-1-yl}propan-1-one]",64.6128
14,"CC(Cl)C(=O)N1CCN(S(=O)(=O)c2ccccc2)CC1 (stereo not drawn) [6-B12, 1-[4-(benzenesulfonyl)piperazin-1-yl]-2-chloropropan-1-one]",88.4254
15,"Cc1cc(C(=O)O)ccc1N1C(=O)C=CC1=O [10-G22, 4-(2,5-dioxo-2,5-dihydro-1H-pyrrol-1-yl)-3-methylbenzoic acid]",102.864
16,"CC(Cl)C(=O)NCCc1cn(C)nn1 (stereo not drawn) [7-A14, 2-chloro-N-[2-(1-methyl-1H-1,2,3-triazol-4-yl)ethyl]propanamide]",82.7358
17,"CC(Cl)C(=O)N1CCn2c(C#N)ccc2C1C (stereo not drawn) [6-F22, 2-(2-chloropropanoyl)-1-methyl-1H,2H,3H,4H-pyrrolo[1,2-a]pyrazine-6-carbonitrile]",96.0091
18,"O=C(CCl)Nc1cccc(Oc2ccccc2)c1 [4-P19, 2-chloro-N-(3-phenoxyphenyl)acetamide]",96.6142
19,"CC(C)Oc1ccc2[nH]cc(C(=O)CCl)c2c1 [10-E03, 2-chloro-1-[5-(propan-2-yloxy)-1H-indol-3-yl]ethan-1-one]",105.669
20,"CC(C)N(Cc1ccc(N(C)C)cc1)C(=O)CCl [5-E06, 2-chloro-N-{[4-(dimethylamino)phenyl]methyl}-N-(propan-2-yl)acetamide]",100.2
21,"O=C1C=CC(=O)N1c1ccc(Oc2ccccc2)cc1 [10-F17, 1-(4-phenoxyphenyl)-2,5-dihydro-1H-pyrrole-2,5-dione]",26.1835
22,"C=CC(=O)NC1CN(S(=O)(=O)c2ccc3c(c2)OCCO3)C1 [2-E11, N-[1-(2,3-dihydro-1,4-benzodioxine-6-sulfonyl)azetidin-3-yl]prop-2-enamide]",95.7541
23,"O=C(Cc1cccc(F)c1)N1CCSSCC1 [10-L21, 1-(1,2,5-dithiazepan-5-yl)-2-(3-fluorophenyl)ethan-1-one]",98.8116
24,"CCC(=O)Nc1ccc(C(=O)CCl)cc1 [10-C03, N-[4-(2-chloroacetyl)phenyl]propanamide]",111.903
